Results filed as inconclusive are left out. Unmarked numbers belong to inactive results. Calls of active or inactive are those of the source. Calls follow the shape of the dose curve; as a rule, active = well fitted curve in either direction with a large enough effect (not every such curve was filed as active); inconclusive = small, poorly fitted or top-dose-only effect, or another doubt; inactive = flat fitted curve, though single readings scatter.
% is scaled to controls: 0 for no effect and ±100 for the full control effect.

The assay is described as follows: NFAT Signaling Pathway (AID 444).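 Also: carbachol stimulus at about its EC50 of 1 µM final.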 Particulars: Jurkat NFAT-bla M1, carbachol, beta-lactamase ratio, 5 h; at 7.69 µM (top of the series) unless noted. The method, boiled down: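 Jurkat cells carrying an NFAT-driven β-lactamase reporter and co-transfected muscarinic M1 receptor were treated with compound plus carbachol (1 uM final, an EC50 level) for 5 h at 37 °C. CCF4 loading followed for 1 h at RT; 460/530 nm ratio gave %activity.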
Regarding `COCCn1c(=O)cnc2cnc(OCc3ccccc3)nc21`, the activity change, negative = inhibition is -3.92%.
The same measure for `COc1ccc(NC(=O)N2CC3(CCN(C(=O)c4cccc(F)c4)CC3)C2)cc1`: -1.23%; for `COc1ccc(C(=O)N2CCC[C@@]3(CCN(Cc4ccccc4OC)C3)C2)cc1`: -18.6%; for `Cc1nc2cnc(OCc3ccccc3)nc2n(CCC#N)c1=O`: -3.58%.
Next, `Cc1cnc(CNc2ncnc3ccc(-c4ccccc4C#N)cc23)cn1`: 0.584%.
The same measure for `COC(=O)N1CCC2(CCN(C(=O)Nc3ccc(OC)cc3)CC2)CC1`: -8.6%.
For the molecule `O=c1c(-c2cccc(F)c2)nc2cncnc2n1Cc1ccccc1`, the activity change, negative = inhibition was -7.28%.
The same measure for `COc1ccc(C(=O)N2CCC3(CC2)CCN(c2cccc(-c4ccccc4)c2)CC3)cc1`: -6.4%; for `COc1ccc(Oc2ncc3ncc(=O)n(Cc4cccc(OC)c4)c3n2)cc1`: -6.25%.
Next, `COCC(=O)N1CCC2(CCN(Cc3cc(C(F)(F)F)cc(C(F)(F)F)c3)CC2)CC1`: -3.18%.
Next, `O=C(c1csnn1)N1CCC2(CCCN(c3ncccn3)C2)CC1`: 2.44%.
In the case of `O=C(Nc1ccccc1)N1CCC2(CCNCC2)CC1`, the activity change, negative = inhibition was -7.88%.
The same measure for `COc1ccccc1CCn1c(=O)c(C)nc2cncnc21`: 6.15%; for `N#Cc1ccc(CN2CC3(CCN(C(=O)c4csnn4)CC3)C2)cc1`: -22.3%; for `COc1ccc(Oc2ncc3nc(C)c(=O)n(C4CC4)c3n2)cc1`: -5.38%.
Next, `COCCn1c(=O)c(-c2ccc(OC)cc2)nc2cnc(Oc3ccc(OC)cc3)nc21`: 18%; `COc1ccc(C(=O)N2CCC[C@@]3(CCN(C)C3)C2)cc1`: -2.06%; `N#Cc1cccc(NC(=O)N2CC[C@@]3(CCCN(C(=O)c4csnn4)C3)C2)c1`: 10.2%.
The same measure for `COc1ccc(-n2c(=O)c(-c3ccc(F)cc3)nc3cnc(OC)nc32)cc1`: 8.51%.
Consider `COc1cccc(Cn2c(=O)c(-c3cccs3)nc3cnc(Nc4ccccc4)nc32)c1`, for which the activity change, negative = inhibition is -18.8%.
On to `COc1cccc(Cn2c(=O)c(-c3cccc(F)c3)nc3cncnc32)c1`, for which the activity change, negative = inhibition is -6.22%.
The same measure for `CS(=O)(=O)N1CCC2(CCCN(Cc3cc(C(F)(F)F)cc(C(F)(F)F)c3)C2)CC1`: -14.4%; for `N#Cc1ccc(CN2CC[C@@]3(CCCN(C(=O)c4ccco4)C3)C2)cc1`: -6.92%; for `O=c1c(-c2cccc(Cl)c2)nc2cncnc2n1Cc1ccc(F)cc1`: -0.975%.
For `Cc1cccc(CNc2ncncc2-c2cccc(NS(C)(=O)=O)c2)c1`, the activity change, negative = inhibition was 8.42%.
The same measure for `CC(=O)N1CCC2(CC1)CCN(C(=O)Nc1cccc(C#N)c1)CC2`: 8.82%.
Next, `COc1cccc(Cn2c(=O)c(-c3cccc(Cl)c3)nc3cncnc32)c1`: -10.8%.
`O=c1c(-c2ccc(Cl)cc2)nc2cncnc2n1Cc1ccccc1`: the activity change, negative = inhibition was -17%.
Regarding `COc1ccc(-c2nc3cnc(OC)nc3n(C3CC3)c2=O)cc1`, the activity change, negative = inhibition is -0.173%.
As to `O=c1c(-c2ccc(F)c(F)c2)nc2cncnc2n1Cc1ccc(F)cc1`, the activity change, negative = inhibition was -2.88%.
Next, `O=C(c1cccc(F)c1)N1CCC2(CC1)CN(C(c1ccccc1)c1ccccc1)C2`: -27.5%.
The same measure for `COc1cccc(Cn2c(=O)c(-c3ccc(Cl)cc3)nc3cnc(N(C)C)nc32)c1`: 154% [activator] (active); for `O=C(Nc1cccc(F)c1)N1CCC2(CC1)CCN(C(=O)c1cccc(F)c1)CC2`: 3.68%; for `COc1ccc(C(=O)N2CCC[C@@]3(CCN(C(=O)Nc4cccc(F)c4)C3)C2)cc1`: 2.1%.
Next, `Cn1cccc1C(=O)N1CCC2(CC1)CN(C(=O)Nc1cccc(C#N)c1)C2`: -2.19%.
In the case of `COC(=O)N1CCC[C@@]2(CCN(Cc3cc(C(F)(F)F)cc(C(F)(F)F)c3)C2)C1`, the activity change, negative = inhibition is 9.2%.
Next, `COc1cccc(Cn2c(=O)c(-c3ccc(F)c(F)c3)nc3cncnc32)c1`: -0.724%; `Cc1noc(C)c1C(=O)N1CCC2(CCCN(c3ncccn3)C2)CC1`: 7.66%; `O=c1c(-c2ccc(F)cc2)nc2cnc(Nc3ccccc3)nc2n1C1CC1`: -2.3%.
Next, `COc1ccc(-c2nc3cnc(OC)nc3n(Cc3cccc(OC)c3)c2=O)cc1`: -10.2%.

These data come from PubChem BioAssay (NCATS).
